From PubChem BioAssay (Tox21)
Inconclusive results are not listed. The source made the active and inactive calls. Unless noted, the call rests on the fitted dose curve.

Tests used:
[1] = Nuclear factor erythroid 2-related factor 2/antioxidant responsive element (Nrf2/ARE) small molecule agonists: luciferase reporter gene qHTS assay in human keratinocytes (AID 1919969); further: nearly all actives have a fitted effect of over 35% in size; further: potency means the concentration at half of the fitted maximal effect
[2] = biological target: Gonadotropin-releasing hormone receptor (Homo sapiens) (UniProt P30968); assay: Human gonadotropin-releasing hormone receptor (GnRHR) small molecule agonists, calcium flux assay in GnRHR-HEK293 cells (AID 1920063); further: nearly all actives have a fitted effect of over 35% in size
Gonadotropin-releasing hormone receptor (Homo sapiens), sequence (P30968 whole entry, looked up): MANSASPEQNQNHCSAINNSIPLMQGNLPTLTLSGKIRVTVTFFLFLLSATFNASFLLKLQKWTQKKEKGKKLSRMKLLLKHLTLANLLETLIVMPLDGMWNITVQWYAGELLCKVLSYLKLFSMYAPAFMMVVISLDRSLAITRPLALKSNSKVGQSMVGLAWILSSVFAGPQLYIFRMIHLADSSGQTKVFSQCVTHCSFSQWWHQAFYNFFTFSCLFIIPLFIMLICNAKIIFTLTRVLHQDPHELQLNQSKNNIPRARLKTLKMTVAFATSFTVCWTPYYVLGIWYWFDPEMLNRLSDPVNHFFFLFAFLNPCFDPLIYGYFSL
Procedure, shortened: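 Calcium-dye fluorescence, Ex/Em=480/540, recorded every 1 sec over 3 min after compound addition to GnRHR-HEK293 cells. Cells had been seeded 18 hours earlier and dye-loaded for 1 hour at 37 C. Fifteen concentrations, triplicates.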

[3] = biological target: KiSS-1 receptor (Homo sapiens) (UniProt Q969F8); assay: Human kisspeptin (KISS1R) small molecule agonists, calcium flux assay in KISS1R-HEK293 cells (AID 1920064; active means well fitted activation curve with a large enough effect in the repeat runs)
KiSS-1 receptor (Homo sapiens), sequence (Q969F8 whole entry, looked up): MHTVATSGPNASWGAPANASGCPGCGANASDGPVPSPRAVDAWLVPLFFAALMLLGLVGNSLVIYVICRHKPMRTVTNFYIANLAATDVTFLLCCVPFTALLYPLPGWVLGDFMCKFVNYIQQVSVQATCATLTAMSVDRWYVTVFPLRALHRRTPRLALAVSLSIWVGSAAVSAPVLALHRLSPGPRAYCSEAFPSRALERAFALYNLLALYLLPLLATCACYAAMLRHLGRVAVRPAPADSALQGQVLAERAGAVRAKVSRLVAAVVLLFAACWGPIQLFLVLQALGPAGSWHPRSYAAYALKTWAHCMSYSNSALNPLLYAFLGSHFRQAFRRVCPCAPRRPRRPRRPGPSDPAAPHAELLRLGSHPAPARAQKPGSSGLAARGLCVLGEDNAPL
Procedure, shortened: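 Calcium flux read-out: kinetic fluorescence at Ex/Em=480/540, 1 s intervals over 3 min, after pin-tool compound addition to dye-loaded KISS1R-HEK293 cells. Fifteen concentrations, triplicates.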

[4] = G protein-coupled receptor (GPCR) small molecule agonists, calcium flux assay: HEK293 wild type cell line counter screen (AID 1920065)
Procedure, shortened: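 Agonist mode; 18 h seeding at 37 C, 1 h dye load at 37 C; compounds pinned from DMSO, ATP as positive control; kinetic fluorescence 480/540 nm, 3 min, 1 s reads; 15 concentrations, triplicate.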

[5] = p53 small molecule agonists, cell-based qHTS assay with human liver microsomes (AID 1963577);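 further: p53 response element beta-lactamase reporter cells with liver microsomes plus NADPH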
Procedure, shortened: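 Metabolically competent format: test substances, human liver microsomes and NADPH (both 0.5 mg/mL final) incubated with p53RE-bla cells 16 h at 37 C. Beta-lactamase reporter signal then quantified by fluorescence.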

[6] = p53 small molecule agonists, cell-based qHTS assay with rat liver microsomes (AID 1963578)
Procedure, shortened: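 Each plate received p53RE-bla cells, then compound, then rat liver microsomes and NADPH (both 0.5 mg/mL final). Plates were held 16 h at 37 C, and beta-lactamase activity was detected with LiveBLAzer over 2 h.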

[7] = p53 small molecule agonists, cell-based qHTS assay with human liver microsomes: qHTS cell viability counter screen (AID 1963579); further: nearly all actives have a fitted effect of over 45% in size
Procedure, shortened: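 Tox21 library compounds, delivered from DMSO stocks, were tested on p53RE-bla cells together with 0.5 mg/mL human liver microsomes and 0.5 mg/mL NADPH (final) over 16 h at 37 C; CellTiter-Glo luminescence served as the cytotoxicity measure.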

[8] = p53 small molecule agonists, cell-based qHTS assay with rat liver microsomes: qHTS cell viability counter screen (AID 1963580); further: nearly all actives have a fitted effect of over 45% in size
Procedure, shortened: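 Rat liver microsome (0.5 mg/mL final) and NADPH (0.5 mg/mL final) co-incubation with compounds for 16 h at 37 C on HCT-116 p53RE-bla cells; cytotoxicity taken from intracellular ATP luminescence.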

[9] = p53 small molecule agonists, cell-based qHTS assay: qHTS cell viability counter screen (AID 1963581); further: nearly all actives have a fitted effect of over 45% in size
Procedure, shortened: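 Cytotoxicity read-out: ATP-based luminescence (CellTiter-Glo, 30 min RT) measured in the same wells as the p53 reporter assay, HCT-116 p53RE-bla cells, 16 h compound exposure at 37 C.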

[10] = p53 small molecule agonists, cell-based qHTS assay (AID 1963582; active means well fitted activation curve with a large enough effect in the signal ratio in the repeat runs, not every such curve was filed as active; the % refers to the signal ratio)
Procedure, shortened: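 Fluorescence intensity read-out of a beta-lactamase reporter under a p53 response element. Cells were exposed to DMSO-dissolved compounds for 16 h at 37 C, then developed with FRET substrate for 2 h at RT.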

[11] = biological target: 5-hydroxytryptamine receptor 2A (Homo sapiens) (UniProt P28223); assay: 5-hydroxytryptamine receptor 2A (HTR2A) small molecule antagonists, cell-based qHTS assay (AID 1963586); further: nearly all actives have a fitted effect of over 45% in size; further: potency means the concentration at half of the fitted maximal effect
5-hydroxytryptamine receptor 2A (Homo sapiens), sequence (P28223 whole entry, looked up): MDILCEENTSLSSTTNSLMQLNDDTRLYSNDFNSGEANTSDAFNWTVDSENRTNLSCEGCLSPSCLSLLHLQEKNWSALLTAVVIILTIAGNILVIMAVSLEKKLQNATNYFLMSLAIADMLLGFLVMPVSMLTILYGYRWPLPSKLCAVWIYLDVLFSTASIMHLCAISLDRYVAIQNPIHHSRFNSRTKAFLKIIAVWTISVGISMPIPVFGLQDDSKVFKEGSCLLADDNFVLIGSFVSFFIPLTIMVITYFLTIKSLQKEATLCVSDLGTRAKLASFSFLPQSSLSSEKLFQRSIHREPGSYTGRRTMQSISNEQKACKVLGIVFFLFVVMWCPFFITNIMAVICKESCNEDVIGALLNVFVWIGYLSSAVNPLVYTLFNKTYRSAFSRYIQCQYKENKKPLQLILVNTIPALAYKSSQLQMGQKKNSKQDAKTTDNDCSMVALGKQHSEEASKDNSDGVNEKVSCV
Procedure, shortened: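 CHO cells stably expressing human HTR2A were plated for 18 h at 37 C, then loaded with calcium dye for 1 h. Compounds were preincubated 5 min at room temperature before DOI (4 nM solution) was added. Kinetic fluorescence was read for 3 min.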

[12] = biological target: 5-hydroxytryptamine receptor 2A (Homo sapiens) (UniProt P28223); assay: 5-hydroxytryptamine receptor 2A (HTR2A) small molecule agonists, cell-based qHTS assay (AID 1963587); further: nearly all actives have a fitted effect of over 30% in size
Procedure, shortened: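 Kinetic calcium-flux fluorescence (2 min, 1 sec intervals) after compound addition in agonist mode. HTR2A-CHO cells were cultured 18 h, then dye-loaded 1 h at 37 C.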

[13] = biological target: Muscarinic acetylcholine receptor M1 (Homo sapiens) (UniProt P11229); assay: Cholinergic receptor muscarinic 1 (CHRM1) small molecule antagonists, cell-based qHTS assay (AID 1963588); further: nearly all actives have a fitted effect of over 40% in size; further: potency means the concentration at half of the fitted maximal effect
Muscarinic acetylcholine receptor M1 (Homo sapiens), sequence (P11229 whole entry, looked up): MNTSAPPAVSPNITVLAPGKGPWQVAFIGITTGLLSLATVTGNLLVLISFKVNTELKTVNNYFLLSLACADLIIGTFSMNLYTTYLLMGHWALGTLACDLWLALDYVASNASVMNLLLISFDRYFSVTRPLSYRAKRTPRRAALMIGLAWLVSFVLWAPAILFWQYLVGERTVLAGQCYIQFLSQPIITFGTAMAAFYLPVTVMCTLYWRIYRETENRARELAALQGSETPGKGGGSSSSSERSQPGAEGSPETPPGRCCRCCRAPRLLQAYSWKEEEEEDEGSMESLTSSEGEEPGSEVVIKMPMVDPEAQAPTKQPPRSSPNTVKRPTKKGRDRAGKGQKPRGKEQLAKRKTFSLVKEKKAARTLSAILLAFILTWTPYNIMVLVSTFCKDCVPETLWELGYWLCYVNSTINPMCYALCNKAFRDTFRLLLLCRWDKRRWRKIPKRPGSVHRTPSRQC
Procedure, shortened: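 Compounds were tested at 15 concentrations in three independent runs. Dye-loaded CHRM1-CHO cells were exposed 5 min at room temperature before stimulation by acetylcholine added at 50nM. Intracellular calcium was read kinetically on FDSS for 3 min.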

[14] = biological target: Muscarinic acetylcholine receptor M1 (Homo sapiens) (UniProt P11229); assay: Cholinergic receptor muscarinic 1 (CHRM1) small molecule agonists, cell-based qHTS assay (AID 1963589); further: nearly all actives have a fitted effect of over 35% in size
Procedure, shortened: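 Calcium flux read-out: kinetic fluorescence at 1 sec intervals after pin-tool compound addition to dye-loaded CHRM1-CHO cells (human M1). Agonist mode; 15 concentrations tested in triplicate independent runs.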

[15] = cAMP Responsive Elements (CRE) small molecule agonists, cell-based qHTS assay (AID 1963590)
Procedure, shortened: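 Beta-lactamase reporter readout: LiveBLAzer B/G FRET substrate, 2 h at room temperature, added after 3 h compound treatment of CRE-bla HEK 293T cells at 37 C/5% CO2.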

[16] = cAMP Responsive Elements (CRE) small molecule antagonists, cell-based qHTS assay (AID 1963591; active means well fitted inhibition curve with a large enough effect in the signal ratio in the repeat runs, not every such curve was filed as active; the % refers to the signal ratio)
Procedure, shortened: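 HEK293T CRE-bla; 18 h preincubation; compound pin-transfer; NKH477 0.25 uM final, 3 h, 37 C; LiveBLAzer FRET substrate 2 h RT.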

[17] = biological target: Beta-2 adrenergic receptor (Homo sapiens) (UniProt P07550); assay: Adrenergic beta2 receptor (ADRB2) small molecule antagonists, cell-based qHTS assay (AID 1963592); further: series mostly up to about 92 µM; nearly all actives have a fitted effect of over 50% in size
Beta-2 adrenergic receptor (Homo sapiens), sequence (P07550 whole entry, looked up): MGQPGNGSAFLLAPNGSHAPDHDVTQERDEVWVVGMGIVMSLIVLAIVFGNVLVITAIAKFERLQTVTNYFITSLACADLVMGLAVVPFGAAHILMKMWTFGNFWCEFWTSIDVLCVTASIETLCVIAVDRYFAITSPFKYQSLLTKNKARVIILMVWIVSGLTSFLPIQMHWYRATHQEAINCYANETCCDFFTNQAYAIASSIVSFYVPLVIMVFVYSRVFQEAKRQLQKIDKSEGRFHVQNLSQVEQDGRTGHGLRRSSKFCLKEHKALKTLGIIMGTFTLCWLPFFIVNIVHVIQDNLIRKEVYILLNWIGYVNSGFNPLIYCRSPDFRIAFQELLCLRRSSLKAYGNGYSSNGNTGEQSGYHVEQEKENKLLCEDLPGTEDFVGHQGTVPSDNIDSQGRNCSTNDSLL
Procedure, shortened: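 Assay format: CHO-ADRB2 cells, 18-20hr seeding at 37C/5% CO2, then compound plus 1nM isoproterenol agonist mix for 0.5hr RT. Homogeneous time-resolved fluorescence cAMP detection after 1hr, expressed as 665/615 nm ratio.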

[18] = biological target: Beta-2 adrenergic receptor (Homo sapiens) (UniProt P07550); assay: Adrenergic beta2 receptor (ADRB2) small molecule agonists, cell-based qHTS assay (AID 1963593);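 further: CHO cells stably overexpressing human ADRB2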
Procedure, shortened: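 CHO cells stably over-expressing ADRB2 were plated overnight at 37C, then dosed with compounds plus a stimulation mix containing 100uM IBMX and 25uM Ro-20-1724 for 0.5hr at room temperature. cAMP was measured by HTRF competition, 1hr.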

[19] = biological target: D(2) dopamine receptor (Homo sapiens) (UniProt P14416); assay: Dopamine D2 receptor (DRD2) small molecule agonists, cell-based qHTS assay (AID 1963594); further: nearly all actives have a fitted effect of over 35% in size; further: potency means the concentration at half of the fitted maximal effect
D(2) dopamine receptor (Homo sapiens), sequence (P14416 whole entry, looked up): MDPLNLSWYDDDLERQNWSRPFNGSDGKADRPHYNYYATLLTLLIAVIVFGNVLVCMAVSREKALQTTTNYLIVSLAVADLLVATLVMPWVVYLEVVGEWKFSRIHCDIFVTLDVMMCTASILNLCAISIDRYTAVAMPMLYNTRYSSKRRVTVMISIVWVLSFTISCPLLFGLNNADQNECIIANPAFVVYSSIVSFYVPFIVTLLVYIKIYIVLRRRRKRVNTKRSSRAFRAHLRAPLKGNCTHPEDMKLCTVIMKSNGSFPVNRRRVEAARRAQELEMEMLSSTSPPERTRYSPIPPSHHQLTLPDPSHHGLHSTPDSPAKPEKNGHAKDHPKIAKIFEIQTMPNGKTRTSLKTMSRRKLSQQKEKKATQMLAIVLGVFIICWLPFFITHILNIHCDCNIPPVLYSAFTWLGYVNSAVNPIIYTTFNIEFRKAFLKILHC
Procedure, shortened: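 cAMP accumulation in DRD2-HEK293 cells measured by HTRF after 1 h detection; compounds added 10 min before NKH477 (200nM […]) forskolin-analogue stimulation, 30 min at room temperature, with Ro20-1724 present at 0.1 mM final.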

[20] = biological target: D(2) dopamine receptor (Homo sapiens) (UniProt P14416); assay: Dopamine D2 receptor (DRD2) small molecule antagonists, cell-based qHTS assay (AID 1963595; active means well fitted inhibition curve with a large enough effect in the signal ratio in the repeat runs, with a control signal flat; the % refers to the signal ratio; further: potency means the concentration at half of the fitted maximal effect)
Procedure, shortened: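 HEK293 cells stably expressing DRD2 were preincubated with 0.1 mM Ro20-1724, then with compound for 10 min at room temperature. Cells were stimulated with 200 nM NKH477 plus 12 nM quinpirole for 30 min, and cAMP was read by HTRF.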
On the % scale 0 is the no-effect control and ±100 the full control effect.

NC(=S)NC(N)=S
active: Potency [1] 13.7 µM
inactive: Potency [2] | Potency [3] | Potency [4] | Potency [5] | Potency [6] | Potency [7] | Potency [8] | Potency [9] | Potency [10] | Potency [11] | Potency [12] | Potency [13] | Potency [14] | Potency [15] | Potency [16] | Potency [17] | Potency [18] | Potency [19] | Potency [20]

CCCCC(CC)CN1CN(CC(CC)CCCC)CC(C)(N)C1 (configuration not stated)
inactive: Potency [1] | Potency [2] | Potency [3] | Potency [4] | Potency [5] | Potency [6] | Potency [7] | Potency [8] | Potency [9] | Potency [10] | Potency [13] | Potency [14] | Potency [16] | Potency [17] | Potency [19] | Potency [20]

Oc1ccc(CCNCCCCCCNCCc2ccccc2)cc1O
inactive: Potency [1] | Potency [2] | Potency [3] | Potency [4] | Potency [5] | Potency [6] | Potency [7] | Potency [8] | Potency [9] | Potency [10] | Potency [12] | Potency [13] | Potency [14] | Potency [16] | Potency [17] | Potency [19]
active: Potency [20] 8.41 µM

CCCCCCCC/C=C\CCCCCCCC(=O)N(CCO)CCO
inactive: Potency [1] | Potency [2] | Potency [3] | Potency [4] | Potency [5] | Potency [6] | Potency [7] | Potency [8] | Potency [9] | Potency [11] | Potency [12] | Potency [13] | Potency [14] | Potency [15] | Potency [16] | Potency [17] | Potency [18] | Potency [19] | Potency [20]

COC(=O)[C@@H](N)Cc1ccc(O)c(O)c1
inactive: Potency [1] | Potency [2] | Potency [3] | Potency [4] | Potency [5] | Potency [6] | Potency [7] | Potency [8] | Potency [9] | Potency [10] | Potency [12] | Potency [14] | Potency [15] | Potency [16] | Potency [17] | Potency [18] | Potency [20]
active: Potency [19] 26.6 µM

COc1ccc(-c2ccc3cc(C(=O)O)ccc3c2)cc1C12CC3CC(CC(C3)C1)C2
inactive: Potency [1] | Potency [2] | Potency [3] | Potency [4] | Potency [5] | Potency [6] | Potency [7] | Potency [8] | Potency [9] | Potency [10] | Potency [11] | Potency [13] | Potency [15] | Potency [16] | Potency [17] | Potency [19] | Potency [20]

CN1CCN(c2cc3c(nn2)Oc2ccccc2N3C)CC1
inactive: activity, positive = activation [1] 17.2% [at 19 µM] | activity change [2] -0.362% [at 11.8 µM, stronger effect = higher value] | activation [3] -0.078% [at 15.8 µM] | activation [4] -0.0481% [at 11.8 µM] | activation [5] -1.74% [at 13.5 µM] | activation [6] 0.736% [at 13.6 µM] | activity change, negative = cytotoxicity [7] -6.1% [at 13.5 µM] | activity change, negative = cytotoxicity [8] 0.69% [at 13.5 µM] | activity change, negative = cytotoxicity [9] -9.68% [at 13.5 µM] | activation [10] 6.54% [at 13.5 µM] | activation [12] -12.8% [at 15.9 µM] | activity, negative = inhibition [13] -12.9% [at 12.6 µM] | activation [14] 3.18% [at 15.8 µM] | activation [15] 1.47% [at 19 µM] | activity change, negative = inhibition [16] 0.639% [at 18.9 µM] | activation [18] 4.93% [at 19 µM] | activation [19] 11.1% [at 19 µM] | activity change, negative = inhibition [20] -3.28% [at 18.9 µM]

CN(C)CC[C@@H](c1ccc(Br)cc1)c1ccccn1
inactive: Potency [4] | Potency [7] | Potency [8] | Potency [12] | Potency [14] | Potency [15] | Potency [16] | Potency [17] | Potency [18] | Potency [19] | Potency [20]

O=C(Oc1ccccc1)c1ccc2ccccc2c1O
inactive: Potency [2] | Potency [3] | Potency [4] | Potency [5] | Potency [6] | Potency [7] | Potency [8] | Potency [9] | Potency [11] | Potency [12] | Potency [13] | Potency [14] | Potency [15] | Potency [16] | Potency [17] | Potency [18] | Potency [19] | Potency [20]
active: Potency [1] 8.63 µM

CCCCCCCCCCCCN1CCCC1=O
inactive: Potency [1] | Potency [2] | Potency [3] | Potency [4] | Potency [5] | Potency [6] | Potency [7] | Potency [8] | Potency [9] | Potency [10] | Potency [11] | Potency [12] | Potency [13] | Potency [14] | Potency [15] | Potency [16] | Potency [18] | Potency [19] | Potency [20]

CN(C/C=C/c1ccccc1)Cc1cccc2ccccc12
inactive: Potency [1] | Potency [2] | Potency [3] | Potency [4] | Potency [5] | Potency [6] | Potency [7] | Potency [8] | Potency [9] | Potency [10] | Potency [12] | Potency [13] | Potency [14] | Potency [17] | Potency [19]
active: Potency [20] 6.68 µM

c1ccc(OCc2ccc(CCCN3CCOCC3)cc2)cc1
inactive: Potency [1] | Potency [2] | Potency [3] | Potency [4] | Potency [5] | Potency [6] | Potency [7] | Potency [8] | Potency [9] | Potency [12] | Potency [14] | Potency [15] | Potency [17] | Potency [19] | Potency [20]
active: Potency [11] 20.5 µM | Potency [13] 2.05 µM

Cn1cc(C(=O)[C@@H]2CCc3nc[nH]c3C2)c2ccccc21
inactive: Potency [4] | Potency [7] | Potency [8] | Potency [9] | Potency [11] | Potency [12] | Potency [13] | Potency [14] | Potency [15] | Potency [16] | Potency [17] | Potency [19] | Potency [20]

CCOc1ccc(N=Nc2ccc(/C=C/c3ccc(N=Nc4ccc(OCC)cc4)cc3S(=O)(=O)O)c(S(=O)(=O)O)c2)cc1
inactive: Potency [1] | Potency [2] | Potency [3] | Potency [4] | Potency [5] | Potency [6] | Potency [7] | Potency [8] | Potency [9] | Potency [10] | Potency [11] | Potency [12] | Potency [14] | Potency [15] | Potency [17] | Potency [19] | Potency [20]
